# High-throughput results deposited in PubChem by Broad Institute.
# Hits are enriched below; roughly 2.2% of the tested compounds scored in any of these assays.
# miR-122 sensor: blocks miR-122 activity in Huh7 sensor cells | actives 0.3% (n = 340,000) | AID 602342 | Huh7 miR-122 Renilla luciferase sensor, 48 h; neutral wells = 0, positive control = 100 | activation (reporter increase), % at 12.5 µM;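 active means mean replicate activation score at least 90 and every replicate individually at or above 90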;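 further: higher luciferase means less miR-122 activity so hits act as miR-122 inhibitors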
# DENV2 CPE: inhibitors of DENV2 cytopathic effect | CPE inhibition, % at 9.99 µM | AID 651640 | DENV2-infected cells, cytopathic effect rescue, plate reader | actives 1.7% (n = 350,000); in the data active means CPE inhibition above about 20%, passing the limit was not always enough; tested in BHK-21 cells;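 further: 0% = median of neutral control wells and 100% = median of positive control wells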
# PGC1a acetyl inh: PGC1a acetylation modulation, inhibitor mode | U2OS PGC1a acetylation, AlphaScreen anti-acetyl-lysine; with virally co-expressed GCN5 acetyltransferase | inhibition, % at 15.6 µM | actives 0.17% (n = 350,000);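 active means every replicate shows inhibition of at least 40%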;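 further: 0% = neutral control wells and 100% = positive control wells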
# PvdQ acylase: P. aeruginosa PvdQ acylase inhibition | purified PvdQ acylase, fluorescence plate reader | inhibition, % at 10 µM | actives 0.063% (n = 340,000) | AID 488965; in the data active means inhibition above about 30%, passing the limit was not always enough;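 further: 0% = vehicle neutral wells and 100% = reference inhibitor wells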
# Statin myotox sup: protects C2C12 myotubes from simvastatin toxicity | ATP luminescence, 48 h; scaled: DMSO 0, geranylgeraniol control 100 | rescue of ATP level, % at 7.49 µM | actives 0.78% (n = 330,000);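 active means mean ATP rescue above about 67%, or every replicate alone reaching that limit, limit read from the data, passing the limit was not always enough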;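 further: myotubes were challenged with 10 µM simvastatin during compound exposure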
# An asterisk follows results filed as active; ? = inconclusive; . = not tested or not shown; [ ] = another dose, or the depositor's remark.
SMILES,miR-122 sensor,DENV2 CPE,PGC1a acetyl inh,PvdQ acylase,Statin myotox sup
COc1ccc2c3c([nH]c2c1)[C@@H](CO)NCC31CCN(C(=O)C2CCCC2)CC1,.,78*,.,.,.
O=C(CN1CCN(c2ccccn2)CC1)NCCc1ccccc1,0,.,4,-5,111*
Cc1ccc(S(=O)(=O)N(C)C[C@@H]2Oc3ncc(/C=C/c4ccccc4)cc3C(=O)N([C@H](C)CO)C[C@@H]2C)cc1,3[16.7 µM],23*,-24,.,36
Cc1cc(C)c(C#N)c(SCC(=O)N2CCN(Cc3ccccc3)CC2)n1,-1,.,-33,-16,140*
CCN(CC)S(=O)(=O)N1CCC(C(=O)NCCN2CCOCC2)CC1,-2,.,-36,-15,107*
C/C=C/c1ccc([C@@H]2[C@@H](CO)N3C(=O)CN(C(=O)c4cccc(F)c4)C[C@@H]23)cc1,.,-11,12,.,.
C[C@@H]1CCCCO[C@H](CN(C)Cc2ccc(Cl)c(Cl)c2)[C@@H](C)CN([C@@H](C)CO)C(=O)c2cc(NC(=O)Nc3cccc4ccccc34)ccc2O1,15[16.7 µM],-5,-10,.,.
COc1cc(-c2nc3ccc(C)cn3c2NCc2ccccc2)ccc1-c1cccc(Cl)c1,7,-10,-20,-9,-2
c1ccc(-c2cc(N3CCCCCC3)n[nH]2)cc1,1,.,-5,-5,93*
O=C1C(Nc2ccccc2)=C/C(=N/S(=O)(=O)c2cccs2)c2ccccc21,-5,.,59*,17,-153
CCOc1ccccc1NC(=O)c1ccc2ccccc2c1,1,?,88*,-12,4
O=C1NN(c2ccccc2)C(=O)C2C1C1C=CC2C12CC2 (stereo not given),-10,.,.,53*,.
COc1ccc(CN(C)C[C@@H]2Oc3ccc(NS(=O)(=O)c4cccs4)cc3C(=O)N([C@H](C)CO)C[C@H]2C)cc1,-4[16.7 µM],31*,1,.,-8
C/C(CCC(C)C)=N\NS(=O)(=O)c1ccc(C)c([N+](=O)[O-])c1,14,12,1,-5,.
O=C(CN1CCOCC1)N1CC(=O)N2[C@H](C1)[C@H](c1ccc(-c3cccc(F)c3)cc1)[C@@H]2CO,.,-4,9,.,.
C[C@H]1CN([C@@H](C)CO)C(=O)Cc2cc(NC(=O)Nc3ccc(F)cc3)ccc2O[C@H]1CN(C)Cc1ccc(-c2ccccc2)cc1,-1[16.7 µM],50*,-5,.,2
Cc1noc(C)c1S(=O)(=O)Nc1ccc2c(c1)C(=O)N([C@@H](C)CO)C[C@@H](C)[C@H](CN(C)Cc1ccc(Oc3ccccc3)cc1)O2,-4[16.7 µM],-2,2,.,-3
N#Cc1ccc(-c2ccc([C@@H]3[C@@H]4CN(Cc5cocn5)C[C@H]3N4)cc2)cc1,.,99*,-8,.,.
CCOc1ccc(OCCCCN(C)C)cc1,-2,.,37,-7,90*
Cc1csc(SCC(=O)Nc2cccc(S(=O)(=O)N3CCCC3)c2)n1,-3,.,-24,-14,136*
C[C@@H]1CN([C@H](C)CO)C(=O)c2cc(NC(=O)C3CC3)ccc2O[C@H]1CN(C)CC1CCCCC1,5[16.7 µM],-9,7,.,-32
COc1ccc(CN(C)C[C@@H]2Oc3ccc(NC(=O)Nc4ccc5c(c4)OCO5)cc3C(=O)N([C@H](C)CO)C[C@@H]2C)cc1,-9[16.7 µM],-3,3,.,1
CN(C)C(=O)c1ccc(-c2ccc3c(c2)[C@H]2[C@H](CCN2C(=O)c2ccccn2)[C@H](CO)N3)cc1,8[16.7 µM],26*,-1,.,-20
Cc1cccc2c1CC(C)(C)N/C2=C\C(N)=O,1,.,-2,-9,-10
C[C@@H]1CN([C@H](C)CO)C(=O)c2cc(NS(=O)(=O)c3cccs3)ccc2O[C@@H]1CN(C)S(=O)(=O)c1ccccc1,19[16.7 µM],3,4,.,0
COc1ccc(NS(=O)(=O)c2cc(NC(=O)c3ccc(F)cc3)ccc2OC)cc1,108*,.,4,-10,-5
